Assay outcomes deposited in PubChem BioAssay by National Center for Advancing Translational Sciences (NCATS).
Hits are enriched below; roughly 12% of the tested compounds scored in any of these assays.
L3MBTL1 inh: qHTS Assay for the Inhibitors of L3MBTL1; Lethal(3)malignant brain tumor-like protein 1 (Homo sapiens), Q9Y468; AlphaScreen L3MBTL1–H3K9me1 peptide binding; Potency, µM (doses to about 57.1 µM), without a hit: at the top dose activity, negative = inhibition, hits mostly inhibitors; 230,000 tested, 0.66% active; further: on the % scale 0 is the no-effect control and ±100 the full control effect; nearly all actives have a fitted effect of over 60% in size
Target sequence (Q9Y468 whole entry, looked up): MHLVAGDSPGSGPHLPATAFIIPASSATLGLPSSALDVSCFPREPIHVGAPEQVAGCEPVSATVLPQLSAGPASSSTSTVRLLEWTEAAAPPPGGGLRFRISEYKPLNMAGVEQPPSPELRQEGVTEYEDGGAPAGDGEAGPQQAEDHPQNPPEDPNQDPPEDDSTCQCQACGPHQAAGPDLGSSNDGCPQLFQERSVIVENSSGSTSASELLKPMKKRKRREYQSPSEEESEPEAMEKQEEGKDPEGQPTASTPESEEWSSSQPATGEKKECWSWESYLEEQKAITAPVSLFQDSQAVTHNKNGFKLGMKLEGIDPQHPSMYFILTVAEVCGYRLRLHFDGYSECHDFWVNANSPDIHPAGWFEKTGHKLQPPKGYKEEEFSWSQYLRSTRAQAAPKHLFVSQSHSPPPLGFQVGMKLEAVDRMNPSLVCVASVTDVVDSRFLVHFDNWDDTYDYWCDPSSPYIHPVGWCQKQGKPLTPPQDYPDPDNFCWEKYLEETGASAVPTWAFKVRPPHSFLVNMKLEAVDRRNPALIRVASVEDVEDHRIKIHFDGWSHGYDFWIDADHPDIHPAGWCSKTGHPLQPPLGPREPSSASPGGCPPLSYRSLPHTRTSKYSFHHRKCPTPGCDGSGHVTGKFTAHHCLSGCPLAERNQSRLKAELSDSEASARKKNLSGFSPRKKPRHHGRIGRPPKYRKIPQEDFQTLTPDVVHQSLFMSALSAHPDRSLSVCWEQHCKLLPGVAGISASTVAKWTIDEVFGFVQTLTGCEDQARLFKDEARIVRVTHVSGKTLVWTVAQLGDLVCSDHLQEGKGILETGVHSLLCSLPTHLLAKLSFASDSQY
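First, the protein-peptide complex forms for 30 min at room temperature (L3MBTL1 50 nM, biotinylated H3K9me1 peptide 75 nM). Next, compounds are pin-transferred and incubated 30 min. Finally, AlphaScreen beads are added and read after 30 min.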
BAZ2B inh: qHTS Assay for Inhibitors of BAZ2B; AlphaScreen BAZ2B-H3K14Ac peptide displacement; Potency, µM (doses to about 114 µM), for the others: at the highest dose activity change, negative = inhibition, actives largely listed as inhibitors; 360,000 tested, 4.4% active; Bromodomain adjacent to zinc finger domain protein 2B (Homo sapiens), Q9UIF8; further: on the % scale 0 is the no-effect control and ±100 the full control effect; nearly all actives have a fitted effect of over 60% in size
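Compounds, titrated to a top concentration of 110 uM, were incubated 30 min at room temperature with preformed BAZ2B/acetyl-K14 H3 peptide complex (50 nM each). Proximity signal was measured by AlphaScreen after 20 min with beads.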
Sfp PPTase inh: qHTS Assay for Inhibitors of Bacillus subtilis Sfp phosphopantetheinyl transferase (PPTase); 4'-phosphopantetheinyl transferase ffp (Bacillus subtilis), Q9F4F7; Biochemical Sfp PPTase activity, qHTS; Potency, µM, for the others: largest response in the series, negative = inhibition, most hits filed as inhibitors; 310,000 tested, 3.5% active; AID 1490, 2009;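 further: the enzyme is Sfp with the accession as filed and its product quenches rhodamine fluorescence; 0% = enzyme reaction without inhibitor and -100% = no enzyme wells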
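With Hepes-Na pH 7.6 buffer containing 10 mM MgCl2, Sfp (15 nM) modified BHQ-2-YbbR (12.5 uM) using rhodamine-CoA (5 uM). Two reads 30 minutes apart at 525/598 nm yielded each well's rate.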
HP1b binding inh: HTS for Inhibitors of HP1-beta Chromodomain Interactions with Methylated Histone Tails. Chromobox protein homolog 1 (Homo sapiens), P83916. AlphaScreen HP1-beta / biotin-H3K9me3 peptide binding. Potency, µM (doses to about 114 µM), without a hit: top-dose activity change, negative = inhibition, actives largely listed as inhibitors. 390,000 tested, 0.56% active; further: nearly all actives have a fitted effect of over 70% in size
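HP1-beta protein (50 nM final) preincubated 30 min at room temperature with biotinylated H3(1-18)K9me3 peptide (50 nM) in PBS pH 7.4, 0.01% Tween-20, then compound added for 30 min. AlphaScreen streptavidin donor/nickel chelate acceptor beads (10 ug/mL final), 30 min dark, luminescence read.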
G9a inh: qHTS Assay for Inhibitors of Histone Lysine Methyltransferase G9a; Histone-lysine N-methyltransferase EHMT2 (Homo sapiens), Q96KQ7; G9a H3K9 monomethylation, AlphaScreen, 2 h; Potency, µM (top dose mostly 102 µM), for inactives: at the top dose activity, negative = inhibition, actives largely listed as inhibitors; 350,000 tested, 8.8% active; AID 504332, 2011; further: on the % scale 0 is the no-effect control and ±100 the full control effect; nearly all actives have a fitted effect of over 75% in size
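Step 1: enzyme (final 20 nM) with compound, 15 min RT. Step 2: substrate peptide 500 nM and SAM 20 uM, 2 h RT. Step 3: anti-H3K9me1 antibody and AlphaScreen beads, 10 min, then plate read.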
JMJD2A Tudor: qHTS Assay for Inhibitors of JMJD2A-Tudor Domain. AlphaScreen JMJD2A-Tudor / H3K4me3 peptide binding. Potency, µM (highest dose often 114 µM), inactives show at the top dose activity change, negative = inhibition, most hits filed as inhibitors. 390,000 tested, 4.4% active. Lysine-specific demethylase 4A (Homo sapiens), O75164; further: on the % scale 0 is the no-effect control and ±100 the full control effect; nearly all actives have a fitted effect of over 50% in size
The depositor's hits bear a star; [ ] = another dose, or the depositor's remark. The call rests on the fitted dose curve; in most records, active means well fitted curve in the direction sought with a large enough effect; inconclusive means small, poorly fitted or top-dose-only effect, or another doubt; inactive means no such curve, though single readings can be large; an effect the other way counts as inactive or inconclusive. Potency means the concentration at half of the fitted maximal effect.

`CN(c1ccc(F)cc1)S(=O)(=O)c1ccc(Cl)c(C(=O)NCC(c2ccco2)N2CCCCC2)c1` (centres undefined) gave L3MBTL1 inh 0%, BAZ2B inh 56µM*, HP1b binding inh -34%, G9a inh 28µM* and JMJD2A Tudor inconclusive.
For CCOc1cc(N2CCOCC2)c(OCC)cc1NC(=O)COC(=O)c1cc2ccccc2cc1O the results were L3MBTL1 inh 2%, BAZ2B inh -2%, Sfp PPTase inh -28%, HP1b binding inh 20%, G9a inh -14%[59 µM] and JMJD2A Tudor -18%.
`COc1ccc(C2=Nn3c(nc4sc(C(=O)Nc5cccc(C)c5)c(C)c4c3=O)SC2)cc1` gave BAZ2B inh 8%, HP1b binding inh 85%, G9a inh -9%[59 µM] and JMJD2A Tudor -8%.
CCN(CC)c1ccc(NC(=O)COc2ccccc2C#N)cc1S(=O)(=O)Nc1ccccc1OC was read as L3MBTL1 inh -5%, BAZ2B inh -34%, Sfp PPTase inh inconclusive, HP1b binding inh inconclusive, G9a inh 2.5µM* and JMJD2A Tudor inconclusive.
For NC(=O)c1c(NC(=O)CSc2nnc(Cc3ccccc3)n2Cc2ccco2)sc2c1CCC2 the results were L3MBTL1 inh 0%, BAZ2B inh -35%, Sfp PPTase inh -13%, HP1b binding inh -19%, G9a inh 40µM* and JMJD2A Tudor inconclusive.
CC(=O)Nc1cccc(NC(=S)Nc2cccc(Cl)c2Cl)c1 was read as L3MBTL1 inh 1%, BAZ2B inh -13%, Sfp PPTase inh 32µM*, HP1b binding inh -7% and JMJD2A Tudor -18%.
Screening COc1ccc(/C=C2\SC(=S)N(CCC(=O)NCCCn3ccnc3)C2=O)cc1 returned BAZ2B inh 25µM*, Sfp PPTase inh 7%, HP1b binding inh 44%, G9a inh 56µM* and JMJD2A Tudor 16%.
Cc1cc2cc(CNC(=S)NC3CCCCC3)ccc2n1C was read as Sfp PPTase inh 14%, HP1b binding inh 25%, G9a inh -2% and JMJD2A Tudor -30%.
`Fc1ccccc1/C=N/Nc1nn[nH]n1` gave BAZ2B inh inconclusive, Sfp PPTase inh inconclusive, HP1b binding inh 29%, G9a inh 20µM* and JMJD2A Tudor 79µM*.
For Cc1ccsc1CN(C)c1ncnc2ccc(-c3ccc4c(c3)OCO4)cc12 the results were JMJD2A Tudor -32%.
Screening O=C(NCCCn1ccnc1)c1cn(-c2ccccc2)nc1-c1ccc(F)cc1 returned L3MBTL1 inh -8%, BAZ2B inh -2%, Sfp PPTase inh -1%, HP1b binding inh -9%, G9a inh 21% and JMJD2A Tudor inconclusive.
`CCOc1ccc(-c2nonc2NC(=O)c2oc3ccc(F)cc3c2C)cc1` gave BAZ2B inh 0%, HP1b binding inh 12%, G9a inh 3%[59 µM] and JMJD2A Tudor -11%.
Nc1cccc(Nc2ccccc2)c1 was read as L3MBTL1 inh -12%, BAZ2B inh inconclusive, Sfp PPTase inh -9%, HP1b binding inh 1% and JMJD2A Tudor -12%.
Cc1ccc(S(=O)(=O)N2CCc3cc(C(=O)Nc4c(F)cccc4F)ccc32)cc1 was read as BAZ2B inh -14%, HP1b binding inh 19%, G9a inh -8%[59 µM] and JMJD2A Tudor -15%.
Screening CC(C)NS(=O)(=O)c1ccc2[nH]c3nc(SCC(=O)Nc4ccc(F)c(F)c4)nnc3c2c1 returned HP1b binding inh 36% and JMJD2A Tudor -23%.
For COc1ccc(NC(=O)c2c(Nc3ccccc3)sc(C(=O)c3ccc(F)cc3)c2N)cc1 the results were BAZ2B inh inconclusive, Sfp PPTase inh -17%, HP1b binding inh -32%, G9a inh inconclusive and JMJD2A Tudor 45µM*.
For COc1cccc(OC)c1C(=O)NC(C)CCc1ccccc1 (centres undefined) the results were L3MBTL1 inh 5%[2.29 µM], BAZ2B inh 2%, Sfp PPTase inh 16%, HP1b binding inh 13%, G9a inh -9%[0.501 µM] and JMJD2A Tudor -10%.
C=CCNC(=O)c1ccccc1NC(=O)C1CCN(S(=O)(=O)c2ccc(SC)cc2)CC1 was read as BAZ2B inh 50µM*, Sfp PPTase inh -7%, HP1b binding inh -3%, G9a inh 10% and JMJD2A Tudor -7%.
For COc1ccccc1OCCC(=O)NCc1ccc2c(c1)OCO2 the results were BAZ2B inh -4%, Sfp PPTase inh 5%, HP1b binding inh -26%, G9a inh -32% and JMJD2A Tudor 35µM*.
`COc1ccc2c(c1)-c1nc(/N=C/c3ccc(O)c(OC)c3)sc1CC2` gave L3MBTL1 inh -5%, BAZ2B inh inconclusive, Sfp PPTase inh inconclusive, HP1b binding inh inconclusive, G9a inh inconclusive and JMJD2A Tudor inconclusive.
For COc1ccccc1C(=O)C1CCCN(C(=O)c2cn3cc(Cl)ccc3n2)C1 (centres undefined) the results were L3MBTL1 inh 5%, BAZ2B inh -26%, Sfp PPTase inh 8%, HP1b binding inh 34%, G9a inh 28µM* and JMJD2A Tudor -6%.
CCOc1cc(N2CCOCC2)c(OCC)cc1NC(=O)Cc1cccc(OC)c1 was read as L3MBTL1 inh -16%, BAZ2B inh inconclusive, Sfp PPTase inh 9%, HP1b binding inh -17%, G9a inh 50µM* and JMJD2A Tudor inconclusive.
CC1N(C)c2cc(NC(=O)c3ccco3)ccc2C1(C)C (centres undefined) was read as L3MBTL1 inh -14%, BAZ2B inh 50µM*, Sfp PPTase inh -24%, HP1b binding inh -11%, G9a inh inconclusive and JMJD2A Tudor inconclusive.
For CC1CCc2onc(C(=O)Nc3ccc(Cl)cc3)c2C1 (centres undefined) the results were BAZ2B inh 12%[57.1 µM], HP1b binding inh 22%, G9a inh -12%[59 µM] and JMJD2A Tudor -2%.
`O=C(NC1CCCc2ccccc21)c1ccccn1` (centres undefined) gave BAZ2B inh -3%, Sfp PPTase inh 3%, HP1b binding inh 17%, G9a inh -10% and JMJD2A Tudor -3%.
For Cc1cc(=S)[nH]c2ccccc12 the results were L3MBTL1 inh 3%, BAZ2B inh -25%, Sfp PPTase inh inconclusive, HP1b binding inh 17%, G9a inh 2.8µM* and JMJD2A Tudor -30%.
